In the library only some 6.2% were active in any assay of this set; here they are far more common.
ATXN viability: Viability Counterscreen for Primary qHTS for Inhibitors of ATXN expression. S2 cells (HEK-293 line with an ATXN2-luciferase reporter) viability, CellTiter-Fluor protease fluorescence, 24 h. hit rate 0.49% among 400,000. Potency, µM (titrated, usually from 56.7 µM), actives largely listed as cytotoxic; further: nearly all actives have a fitted effect of over 40% in size
HT1080NT lethal: qHTS for induction of synthetic lethality in tumor cells producing 2HG: qHTS for the HT-1080-NT fibrosarcoma cell line; Potency, µM (titrated, usually from 46.1 µM), without a hit: at the highest dose activity, negative = less viability, hits mostly cytotoxic; hit rate 1.6% among 360,000; AID 686970, 2013; HT-1080-NT fibrosarcoma viability, CellTiter-Glo ATP luminescence, 48 h;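 further: NT is the 2HG producing partner of a matched IDH1 knockdown line; 0% = DMSO-treated cells and -100% = media-only wells without cells; nearly all actives have a fitted effect of over 55% in size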
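A 48-hour cytotoxicity screen used HT-1080-NT cells plated 2 hours before compound delivery. ATP-based CellTiter-Glo luminescence measured viability, normalized to DMSO and no-cell controls.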
KB-3-1 tox: qHTS assay for MDR1-selective chemotherapeutics: Primary screen using the parental adenocarcinoma cell KB-3-1; KB-3-1 viability, CellTiter-Glo ATP luminescence, 72 h; Potency, µM (doses to about 46.1 µM), most hits filed as cytotoxic; hit rate 1.4% among 400,000; further: on the % scale 0 is the no-effect control and ±100 the full control effect; nearly all actives have a fitted effect of over 60% in size
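Here the drug-naive KB-3-1 line serves as comparator for MDR sub-line selectivity; cells received compound titrations, 72 h at 37 °C, then CellTiter-Glo readout.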
HT1080 IDH1KD tx: qHTS for induction of synthetic lethality in tumor cells producing 2HG: qHTS for the HT-1080-IDH1KD cell line; HT-1080 IDH1 knockdown viability, ATP luminescence, 48 h; Potency, µM (doses to about 46.1 µM), for inactives: at the top dose activity, negative = toxicity, hits mostly cytotoxic; hit rate 2% among 360,000; AID 686971, 2013;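 further: 0% = DMSO wells and -100% = cell-free medium wells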
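CellTiter-Glo luminescence after 48 h compound exposure at 37 degrees C of IDH1-knockdown HT-1080 cells in 5% FBS RPMI. %Activity scaled between DMSO wells and cell-free media wells, with curves fitted and assigned curve classes.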
KB-V1 cytotox: qHTS assay for MDR1-selective chemotherapeutics: Primary screen using the drug-selected MDR subline cells KB-V1; KB-V1 MDR cells viability, CellTiter-Glo, 72 h; Potency, µM (series often up to 46.1 µM), usual class: cytotoxic; AID 1347076, 2019; hit rate 3.4% among 400,000; further: on the % scale 0 is the no-effect control and ±100 the full control effect; nearly all actives have a fitted effect of over 60% in size
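Cytotoxicity toward P-gp-expressing KB-V1 cells was determined as loss of CellTiter-Glo luminescence after 72 h at 37 degrees C. Compounds were tested in quantitative HTS format across a concentration range, with curves fitted to normalized data.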
ATXN2 expr inh: Primary qHTS for Inhibitors of ATXN expression. HEK-293 ATXN2-luciferase reporter, luminescence, 24 h. Potency, µM (top dose mostly 57 µM), without a hit: at the top dose activity change, negative = inhibition, hits mostly inhibitors. hit rate 0.72% among 360,000. AID 1745845, 2022; further: on the % scale 0 is the no-effect control and ±100 the full control effect; nearly all actives have a fitted effect of over 55% in size
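ATXN2-luciferase reporter cells (luciferase flanked by upstream and downstream ATXN2 gene portions) were treated 24 h at 37 °C with compounds at up to 57 uM. SteadyGlo luminescence gave expression; GF-AFC fluorescence gave viability.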
Active calls of the source: *; i = inactive; u = inconclusive; x = no result given; [ ] = dose if it differs, or a comment. The call rests on the fitted dose curve; in most records, active means well fitted curve in the direction sought with a large enough effect; inconclusive means small, poorly fitted or top-dose-only effect, or another doubt; inactive means no such curve, though single readings can be large; an effect the other way counts as inactive or inconclusive. Potency means the concentration at half of the fitted maximal effect.

SMILES	ATXN viability	HT1080NT lethal	KB-3-1 tox	HT1080 IDH1KD tx	KB-V1 cytotox	ATXN2 expr inh
CC(=O)Nc1ccc(S(=O)(=O)N2c3ccc(F)cc3CCC2C)cc1 (centres undefined)	u	u	9.2µM*	21µM*	i	u
CCOc1cc(CN2CCCCCC2)ccc1OC	i	1%	i	-2%	i	-18%
CC(=O)c1sc2nc(CSc3nnnn3-c3ccccc3)[nH]c(=O)c2c1C	i	-4%	i	0%	i	4%
Cc1cccc(N(C)S(=O)(=O)c2ccc(-c3cc(C)no3)s2)c1	i	u	u	0.58µM*	u	12%
Cn1cccc1/C=N/NC(=O)c1cc(-c2cccs2)nc2ccccc12	i	u	7.3µM*	u	6.5µM*	-23%
Oc1ccc(-c2csc(Nc3ccc4c(c3)OCO4)n2)c(O)c1	u	-14%	i	-10%	i	13%
O=C(CSc1nc2ccc([N+](=O)[O-])cc2[nH]1)NC1CCCCCC1	u	u	u	u	13µM*	-37%
C=Cc1ccc(Cn2c(C(=O)O)c(CNCc3ccccc3)c3ccc(C)cc32)cc1	16µM*	x	u	x	i	0%
COC(=O)C1=C(C)NC(C)=C(C(=O)OC)C1c1cc2ccc(C)cc2[nH]c1=O	i	-27%	u	u	i	8%
CN(C)CCNc1cccc2sc3ccc(O)cc3c(=O)c12	i	9.2µM*	16µM*	12µM*	23µM*	18µM*
CCCCn1cnc2c([nH]c3cc(OC)ccc32)c1=O	i	24%	i	24%	u	49%
CC(C)CNC(=O)C1=CC(c2ccc3c(c2)OCO3)=NS(=O)(=O)N1C	i	x	i	x	i	1%
Cc1cnc(-n2ncc(C(=O)NCc3ccccn3)c2C2CC2)nc1-c1cccs1	i	x	x	x	x	x
Nc1cccc2cccnc12	x	x	i	x	i	x
O=C(C1CC1)N1c2ccccc2Sc2ccccc21	i	u	21µM*	18µM*	u	-33%
CCOCC(=O)NC1CCc2cc(OC(=O)COCC)c(OC)c(OC)c2-c2ccc(SC)c(=O)cc21 (centres undefined)	u	0.073µM*	0.0092µM*	0.15µM*	16µM*	-12%
Cc1ccccc1N=Nc1ccc(O)c2ncccc12	i	u	u	7.3µM*	i	u
CCOC(=O)c1sc2ncn(CC(=O)Nc3cccc(C)c3)c(=O)c2c1C	i	x	i	x	i	10%
Cc1ccc(CNC(=O)C(=O)NCC(c2cccs2)S(=O)(=O)c2ccc(C)cc2)cc1 (centres undefined)	i	x	i	x	i	1%
O=C(c1[nH]c(C(F)(F)F)nc1-c1ccccc1)N1CCN(c2ccccc2)CC1	i	u	6.5µM*	2.1µM*	u	-4%
O=C(O)c1ccccc1-c1ccccc1C(=O)NCc1ccccc1F	i	9%	i	6%	i	14%
CC1(C)CC(N2CCCC2)=CC(=[N+]2CCCCCC2)C1	i	u	u	12µM*	i	u
CCOc1ccc(CCNC(=O)c2ccc3[nH]c(C)c(C)c3c2)cc1	x	x	i	x	i	x
Cc1ccc(C)c(OC(=O)C2CSC3(C)CCC(=O)N23)c1C (centres undefined)	i	0%	16µM*	-2%	i	x
